# The other results are listed elsewhere or left out. How many sequences the whole screen found active is unknown.
# Molecular target: furin, P09958
# Experiment: furin cleavage Z-score vs untreated control; higher = more cleavage, active = 3.5 or more, inactive = 1 or less, 8 variable residues between constant flanks
# How it was run: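 Magnetic beads held 8-mer peptides by the N-terminus, each fused to a cDNA oligonucleotide, and purified furin was added for 7.5, 15 or 30 min. Released DNA was sequenced after PCR adapter tagging. The cleavage Z-score is the log count relative to furin-free reactions, lowess-adjusted and divided by median absolute deviation.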
# 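Further: purified furin at 1:10 enzyme:substrate in 50 mM HEPES pH 7.5.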
# furin, P09958, sequence (P09958 whole entry): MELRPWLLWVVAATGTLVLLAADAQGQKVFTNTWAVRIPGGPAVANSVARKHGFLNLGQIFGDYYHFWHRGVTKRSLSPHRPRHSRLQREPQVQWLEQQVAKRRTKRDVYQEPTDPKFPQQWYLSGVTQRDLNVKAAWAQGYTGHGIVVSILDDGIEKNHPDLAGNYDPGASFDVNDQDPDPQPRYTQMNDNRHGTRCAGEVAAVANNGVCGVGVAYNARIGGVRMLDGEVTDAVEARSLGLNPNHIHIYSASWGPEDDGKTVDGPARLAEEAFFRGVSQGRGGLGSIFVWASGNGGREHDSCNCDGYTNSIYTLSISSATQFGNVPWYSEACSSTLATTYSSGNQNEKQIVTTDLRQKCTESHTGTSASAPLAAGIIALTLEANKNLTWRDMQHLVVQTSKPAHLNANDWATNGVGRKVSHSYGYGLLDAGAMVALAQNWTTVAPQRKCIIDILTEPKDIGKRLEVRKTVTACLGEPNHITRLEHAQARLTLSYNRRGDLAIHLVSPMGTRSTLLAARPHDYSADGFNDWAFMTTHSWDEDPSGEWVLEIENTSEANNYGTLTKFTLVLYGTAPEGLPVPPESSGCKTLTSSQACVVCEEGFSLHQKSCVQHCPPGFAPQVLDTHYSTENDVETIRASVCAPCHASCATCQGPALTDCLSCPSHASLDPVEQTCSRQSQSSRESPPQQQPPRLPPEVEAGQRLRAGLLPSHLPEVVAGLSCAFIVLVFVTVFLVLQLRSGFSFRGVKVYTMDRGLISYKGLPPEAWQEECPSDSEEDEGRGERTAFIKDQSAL
Sequence,furin cleavage Z-score (7.5 min),furin cleavage Z-score (15 min),furin cleavage Z-score (30 min)
CAQKLPINALAGNASASA [HC1380],0.17 (inactive),-0.107 (inactive),-0.819 (inactive)
CAGDFHYVTGAGNASASA [HC1209],-0.771 (inactive),-0.551 (inactive),-1.55 (inactive)
CATTPPSGSWAGNASASA [HC60],-1.04 (inactive),-0.299 (inactive),-0.554 (inactive)
CASYANGSGPAGNASASA [HC397],0.376 (inactive),-1.07 (inactive),0.0876 (inactive)
CADKEVVTSTAGNASASA [HC2294],-0.414 (inactive),-0.137 (inactive),-0.18 (inactive)
CAAEVRSKRRAGNASASA [FS-3],4.87 (active),4.38 (active),5.1 (active)
CAAERRSVIRAGNASASA [FS-1666],-0.389 (inactive),-2.19 (inactive),-0.341 (inactive)
CAPLRRSKRRAGNASASA [FS-1148],9.4 (active),9.64 (active),8.71 (active)
CAIRQVGDFHAGNASASA [HC1207],-0.371 (inactive),-0.615 (inactive),-1.78 (inactive)
CAALKRSKRRAGNASASA [FS-1445],11.5 (active),10.6 (active),8.09 (active)
CAIRSRVLREAGNASASA [FS-804],12.6 (active),10.5 (active),8.33 (active)
CAALKRPVEQAGNASASA [FS-2858],-1.15 (inactive),-0.538 (inactive),-0.285 (inactive)
CAIRSALKRPAGNASASA [FS-444],0.37 (inactive),-0.823 (inactive),-0.407 (inactive)
CAGENCGYRRAGNASASA [HC1506],-0.528 (inactive),-0.187 (inactive),-0.341 (inactive)
CAEVVPSTWVAGNASASA [HC140],-0.678 (inactive),-0.107 (inactive),0.5 (inactive)
CAESAGVQEDAGNASASA [HC1533],-0.496 (inactive),-1.46 (inactive),-0.975 (inactive)
CAQLFTFSPRAGNASASA [HC305],-0.105 (inactive),-0.574 (inactive),0.219 (inactive)
CASIFLLALLAGNASASA [HC248],-0.433 (inactive),-0.299 (inactive),-0.909 (inactive)
CAGNWFGCTWAGNASASA [HC434],2,1.1,-0.112 (inactive)
CARAHRSVLAAGNASASA [FS-1943],-0.832 (inactive),-0.15 (inactive),2.24
CAAVTHINSVAGNASASA [HC1428],-1.27 (inactive),-0.864 (inactive),-0.253 (inactive)
CANRKRSKRRAGNASASA [FS-1240],10.6 (active),10.8 (active),8.12 (active)
CAFRSRSLREAGNASASA [FS-774],5.16 (active),6.5 (active),6.69 (active)
CASRKRSFFRAGNASASA [FS-3137],-0.305 (inactive),2.22,0.35 (inactive)
CATRARSLRFAGNASASA [FS-1099],-0.222 (inactive),2.2,1.03
CAFRSRSKRRAGNASASA [FS-773],8.16 (active),8.31 (active),7.71 (active)
CANRKRNKKQAGNASASA [FS-1239],0.136 (inactive),0.864 (inactive),2.02
CATCSRHKRRAGNASASA [FS-96],4.62 (active),7.75 (active),7.17 (active)

# — the supplement of paper PMC3545927
